# An excerpt weighted towards active compounds, which were near 19% of everything screened.
# HT1080 IDH1KD tx – toxicity to HT-1080 IDH1 knockdown cells (counter line); HT-1080 IDH1 knockdown viability, ATP luminescence, 48 h; Potency, µM (titrated, usually from 46.1 µM), hits mostly cytotoxic; 360,000 tested, 2% active
#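 % activity derives from luminescence (CellTiter-Glo), normalised to DMSO and no-cell wells. HT-1080-IDH1KD cells, 750/well, had 48 h compound exposure at 37 °C.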
# TDP1 cell noCPT – qHTS for Inhibitors of human tyrosyl-DNA phosphodiesterase 1 (TDP1): qHTS in cells in absence of CPT; DT40 Tdp1-/- hTDP1 cells, no CPT, ATP luminescence, 48 h; AID 686978, 2013; Potency, µM (highest dose often 46.2 µM), usual class: inhibitors; 420,000 tested, 15% active; note: nearly all actives have a fitted effect of over 55% in size
#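 Cells were dispensed at 400 per well, compounds added by pin tool, plates incubated ≥48 hr at 37 °C, then CellTiter-Glo added for 30 min at room temperature before luminescence reading. Line: DT40 Tdp1-/- complemented with hTDP1; camptothecin omitted.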
# HT1080-NT tox – kills 2HG-producing HT-1080-NT fibrosarcoma cells | 360,000 tested, 1.6% active | AID 686970 | Potency, µM (top dose mostly 46.1 µM), actives largely listed as cytotoxic | HT-1080-NT fibrosarcoma viability, CellTiter-Glo ATP luminescence, 48 h;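 note: NT is the 2HG producing partner of a matched IDH1 knockdown line; nearly all actives have a fitted effect of over 55% in size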
#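 Luminescent CellTiter-Glo readout after 48 hours of compound exposure at 37 degrees C defined viability of HT-1080-NT cells. Activity was normalized to DMSO wells and cell-free media wells; concentration-response curves were fitted and assigned curve classes.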
# TDP1 cell CPT – growth inhibition of DT40 Tdp1-/-;hTDP1 cells with camptothecin (screen for TDP1 inhibitors). chicken DT40 Tdp1-/-;hTDP1 cells + 20 nM CPT, ATP luminescence, 48 h. Potency, µM (top dose mostly 46.2 µM), usual class: inhibitors. 420,000 tested, 12% active; note: nearly all actives have a fitted effect of over 55% in size
#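 Chicken DT40 Tdp1-/- cells stably complemented with human TDP1 were seeded at 400 cells/well in medium containing 20 nM camptothecin, exposed to pin-transferred compounds, and grown at 37 °C for at least 48 hr. Viability was read as ATP luminescence.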
# IL1B secr inh – blocks inflammasome-driven IL-1 beta release; THP-1 LPS/ATP IL-1B secretion, AlphaLISA, 16 h; hits give low values; activity change, % at 57.5 µM; 360,000 tested, 4.7% active; AID 743279; in the data active = activity change below about -50%; inconclusive = mostly about -30% to -49%
#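 THP-1 cells pretreated 1 hr with compounds (up to 57.5 uM final), then stimulated with LPS (250 ng/mL final) plus ATP (1.25 mM final); secreted IL-1B measured by AlphaLISA after 16 hr, decreased signal indicating inhibition.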
# A number is an active result; – = inactive; ? = inconclusive; · = no result given; [ ] = dose if it differs, or a comment. Unless noted, calls come from the whole dose curve; as a rule, active = well fitted curve in the direction sought with a large enough effect; inconclusive = small, poorly fitted or top-dose-only effect, or another doubt; inactive = no such curve, though single readings can be large; an effect the other way counts as inactive or inconclusive.
SMILES,HT1080 IDH1KD tx,TDP1 cell noCPT,HT1080-NT tox,TDP1 cell CPT,IL1B secr inh
COC(=O)C1=CN(Cc2ccccc2)C=C(C(=O)OC)C1c1ccc(OC)c(OC)c1,–,?,–,?,–
Cc1ccc(-c2csc(NC(=O)c3c(C)noc3C)n2)s1,?,4.1µM,–,5.2µM,–
Cc1ccc(CCNC(=O)C2CCCN(c3nc4ccccc4o3)C2)cc1 (configuration not stated),–,–,–,–,–
COc1cc(/C=N/n2nnnc2Nc2ccccc2)cc(OC)c1OC,–,18µM,–,15µM,?
Cc1ccc2c(C)c(C(=O)N3CCCCC3CO)oc2c1C (configuration not stated),–,13µM,–,18.4µM,–
Cc1ccc(S(=O)(=O)NCc2ccccc2)cc1,–,?,–,?,–
COc1ccc(C(C)=O)cc1COC(=O)c1ccc2c(c1)OCO2,–,–,–,–,–
CC1(C)CC2(CC(c3ccccc3F)c3cc(Cl)c(O)cc3O2)NC(=S)N1 (configuration not stated),?,3.66µM,?,2.06µM,–
Cc1ccc2c(CC(=O)NCc3ccccc3)coc2c1C,·,3.3µM,·,4.1µM,·
COc1ccccc1CNc1nc(-c2ccccc2CN(C)C)nc2ccccc12,·,6.5µM,·,12µM,·
CCN(CC)C(=O)CS(=O)(=O)CC(=O)Nc1cc(OCCOC)c(Cl)cc1Cl,–,–,–,–,–
NC(=O)C1CCN(C2CC(=O)N(c3ccc(F)c(Cl)c3)C2=O)CC1 (configuration not stated),–,?,–,?,–
NCCC(O)(P(=O)(O)O)P(=O)(O)O,·,–,·,–,·
Cc1ccc2c(c1)COc1c3ccc(C(=O)N[C@@H](C)CO)cc3nn1-2,–,?,–,?,–
CN(C)c1ccc(S(=O)(=O)N2CCCCC2)cc1NC(=O)CCNC(=O)c1ccc(Cl)cc1,–,–,–,–,–
CCN(CC)CCCC(C)NC(=O)c1c(NC(=O)c2ccccc2)sc2c1CCCC2 (configuration not stated),?,?,?,18.4µM,·
CC(=O)c1cccc(-n2nnnc2SCC(=O)Nc2cccc(NC(=O)c3ccco3)c2)c1,–,?,–,–,–
CC(C)c1ccc(NC(=O)CCc2ccccc2)cc1,5.8µM,?,?,?,?
Cc1noc(C)c1C(=O)Nc1nc(C23CC4CC(CC(C4)C2)C3)cs1,–,18µM,–[9.24 µM],?,-58
CCC1CN(C(=O)N2CCC(C(=O)NCCN(CC)CC)CC2)c2cc(C)ccc2O1 (configuration not stated),·,–,·,–,·
O=C(Nc1ccccc1)N1CCC2(CC1)CCN(C(=O)c1cccc(F)c1)CC2,·,?,·,–,·
O=C1Nc2ccc(Br)cc2C12NNc1ccccc1O2 (configuration not stated),?,18µM,–,?,–
CN1/C(=C/c2cc[n+](C)c3ccccc23)C=Cc2ccccc21,5.8µM,0.18µM,7.3µM,0.46µM,-97
CCCCN(CC)S(=O)(=O)c1ccc(C(=O)N(CCCN(C)C)c2nc3cc(C)cc(C)c3s2)cc1,?,23µM,21µM,?,-178
COc1cccc(CNC(=O)CCCn2nc(C)c3c(C)n(-c4ccccc4)nc3c2=O)c1,–,–,–,?,–
COc1ccc(CCNC(=O)Cc2ccc(Cl)cc2)cc1OC,–,–,–,–,–
O=C(Nc1ccc(Br)c(C(F)(F)F)c1)c1ccccc1,–,23µM,–,21µM,–
CCN(CC)CCOC(=O)C(c1ccccc1)C1CCCCC1 (configuration not stated),?,?,?,?,–
Cc1ccccc1COc1ccc(/C=C(\C#N)C(N)=O)cc1,–,–,–,–,–
CN(Cc1cccc(Cl)c1Cl)C(=O)c1cccc(S(=O)(=O)N2CCN(Cc3ccccc3)CC2)c1,–,16µM,–,?,–
